Test results taken from PubChem BioAssay (Tox21).
Records with an inconclusive call do not appear. Activity calls are given as the source filed them. Unless noted, calls follow the shape of the dose curve; as a rule, active = well fitted curve in the direction sought with a large enough effect in the repeat runs; inconclusive = weak or mixed curves; inactive = no such curve, though single readings can be large; an effect the other way counts as inactive or inconclusive.

How the values were obtained:
[1] = Human pregnane X receptor (PXR) small molecule agonists, qHTS cell viability counter screen (AID 1346977); also: % is scaled to controls: 0 for no effect and ±100 for the full control effect; nearly all actives have a fitted effect of over 50% in size
How it was run: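 After a 5hr pre-incubation, PXR-Luc HepG2 cells received compounds plus positive control in DMSO and were kept 24hr at 37C. Cell viability was quantified by fluorescence from CellTiter-Fluor added for the final hour.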

[2] = Caspase-3/7 induction in HepG2 cells by small molecules, qHTS assay (AID 1346978); also: % is scaled to controls: 0 for no effect and ±100 for the full control effect; nearly all actives have a fitted effect of over 15% in size
How it was run: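 Wild-type HepG2 cells (2,000/well) were settled 5 h at 37 C, 5% CO2, then exposed to compounds in DMSO for 17 h. Caspase-3/7 activity was read by luminescence 30 min after adding Caspase-Glo 3/7 reagent at room temperature.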

[3] = Caspase-3/7 induction in CHO-K1 cells by small molecules, qHTS assay (AID 1346980); also: % is scaled to controls: 0 for no effect and ±100 for the full control effect; nearly all actives have a fitted effect of over 15% in size
How it was run: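 Wild-type cells were seeded at 1,500 per well and settled 5 hr at 37 C, 5% CO2, then exposed to DMSO-dissolved compounds for 17 hr. Caspase-Glo 3/7 reagent was added, and luminescence was read after 30min at room temperature.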

[4] = Caspase-3/7 induction in HepG2 cells by small molecules, qHTS cell viability counter screen (AID 1346981); also: series mostly up to about 92 µM; % is scaled to controls: 0 for no effect and ±100 for the full control effect; nearly all actives have a fitted effect of over 30% in size
How it was run: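 In this quantitative HTS counter screen, compounds delivered in DMSO were left on unmodified HepG2 cells for 16 hr at 37 C. Viability was then determined fluorometrically with CellTiter-Fluor, in parallel with caspase-3/7 induction in the same wells.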

[5] = target: Nuclear receptor subfamily 1 group I member 2 (Homo sapiens) (UniProt O75469); assay: Human pregnane X receptor (PXR) small molecule agonists, qHTS assay (AID 1346982); also: nearly all actives have a fitted effect of over 35% in size; also: potency is read from the fitted curve at half-maximal effect; as to activation: % is scaled to controls: 0 for no effect and ±100 for the full control effect
How it was run: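 Reporter HepG2 cells expressing PXR-Luc are cultured in charcoal-stripped FBS (5%), treated with compounds for 24 hr at 37 C, and assayed by ONE-Glo luminescence after 30 min at room temperature.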

[6] = target: Acetylcholinesterase (Homo sapiens) (UniProt P22303); assay: Acetylcholinesterase (AChE) small molecule antagonists: colormetric cell-based qHTS assay (AID 1347395; calls by dose curve; also: % is scaled to controls: 0 for no effect and ±100 for the full control effect; nearly all actives have a fitted effect of over 30% in size)
How it was run: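 In this cell-based qHTS, attached SH-SY5Y cells were treated with test chemicals for 30 min, after which acetylthiocholine hydrolysis was followed by DTNB colour development over 90 min at 37 C.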

[7] = target: Acetylcholinesterase (Homo sapiens) (UniProt P22303); assay: Acetylcholinesterase (AChE) small molecule antagonists: enzyme-based qHTS assay (AID 1347397; calls by dose curve; also: % is scaled to controls: 0 for no effect and ±100 for the full control effect; nearly all actives have a fitted effect of over 55% in size); conditions: Potency: AChE enzyme activity inhibition
How it was run: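 Tox21 library chemicals are tested in qHTS format against recombinant human AChE. The enzyme, dispensed at 50 mU/mL, sits with compound for 30 min at room temperature. A DTNB–acetylthiocholine cocktail follows, and colour is read after 10 min.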

[8] = target: Acetylcholinesterase (Homo sapiens) (UniProt P22303); assay: Acetylcholinesterase (AChE) small molecule antagonists: fluorescence cell-based qHTS assay (AID 1347398; calls by dose curve; also: % is scaled to controls: 0 for no effect and ±100 for the full control effect; nearly all actives have a fitted effect of over 50% in size); conditions: Potency: AChE activity
How it was run: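 Cellular AChE inhibition: SH-SY5Y cells treated with test chemical for 30 min at 37 C, then acetylthiocholine hydrolysis followed over 40 min at room temperature via thiocholine-reactive Thiolite Green fluorescence (490/520 nm).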

[9] = target: Acetylcholinesterase (Homo sapiens) (UniProt P22303); assay: Acetylcholinesterase (AChE) small molecule antagonists: enzyme-based qHTS assay with human liver microsomes (AID 1347399; calls by dose curve; also: % is scaled to controls: 0 for no effect and ±100 for the full control effect; nearly all actives have a fitted effect of over 60% in size); conditions: Potency: qHTS inhibition
How it was run: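 Recombinant human AChE (50 mU/mL in the enzyme mix) and human liver microsomes (0.25 mg/mL final) were preincubated with compound and NADPH (0.25 mg/mL final) for 30 min at 37 C. Acetylthiocholine/DTNB was then added; thiocholine was read colorimetrically after 10 min at room temperature.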

[10] = target: Cytochrome P450 2D6 (Homo sapiens) (UniProt P10635); assay: Cytochrome P450 Family 2 Subfamily D Member 6 (CYP2D6) small molecule antagonists: luciferase reporter qHTS assay (AID 1671196); also: nearly all actives have a fitted effect of over 50% in size; also: potency is read from the fitted curve at half-maximal effect
How it was run: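 Test chemicals meet CYP2D6 plus proluciferin substrate (10 min, RT); NADPH regenerating solution then drives turnover for 1 h. Detection reagent halts the reaction; luminescence measured after 20 min.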

[11] = target: Cytochrome P450 2C19 (Homo sapiens) (UniProt P33261); assay: Cytochrome P450 Family 2 Subfamily C Member 19 (CYP2C19) small molecule antagonists: luciferase reporter qHTS assay (AID 1671197); also: nearly all actives have a fitted effect of over 65% in size; also: potency is read from the fitted curve at half-maximal effect
How it was run: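 P450-Glo CYP2C19 screening system; proluciferin substrate; DMSO compound stocks; 10 min RT preincubation; NADPH regeneration, 1 h at 37C; luciferin detection reagent, 20 min RT; luminescence as RLU.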

[12] = target: Cytochrome P450 2C9 (Homo sapiens) (UniProt P11712); assay: Cytochrome P450 Family 2 Subfamily C Member 9 (CYP2C9) small molecule antagonists: luciferase reporter qHTS assay (AID 1671198); also: nearly all actives have a fitted effect of over 50% in size; also: potency is read from the fitted curve at half-maximal effect
How it was run: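 CYP2C9 activity was measured with a P450-Glo proluciferin substrate. Enzyme–substrate mix was held with compound for 10 min at room temperature, then NADPH regeneration solution was added for 1 h at 37C. Luciferin product was read as luminescence.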

[13] = target: Voltage-gated inwardly rectifying potassium channel KCNH2 (Homo sapiens) (UniProt Q12809); assay: Human Ether-a-go-go-Related Gene (hERG) channel small molecule antagonists: fluorescence cell-based qHTS assay (AID 1671200); also: nearly all actives have a fitted effect of over 50% in size; also: potency is read from the fitted curve at half-maximal effect
How it was run: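 Cell line hERG-U2OS; dye FluxOR II, 1 h RT dark; Tl+ stimulus; ex 480/em 540 nm, read each second for 2 min.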

[14] = target: Cytochrome P450 3A4 (Homo sapiens) (UniProt P08684); assay: Cytochrome P450 Family 3 Subfamily A Member 4 (CYP3A4) small molecule antagonists: luciferase reporter qHTS assay (AID 1671201)
How it was run: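 Room-temperature assay throughout: 10 min compound–enzyme/substrate preincubation, 1 h reaction after NADPH regeneration solution, 20 min detection. Luciferin formed from proluciferin substrate is quantified by luminescence.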

[15] = target: Cytochrome P450 1A2 (Homo sapiens) (UniProt P05177); assay: Cytochrome P450 Family 1 Subfamily A Member 2 (CYP1A2) small molecule antagonists: luciferase reporter qHTS assay (AID 1671199); also: nearly all actives have a fitted effect of over 50% in size; also: potency is read from the fitted curve at half-maximal effect
How it was run: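 Steps: enzyme-substrate mix dispensed; test compounds and furafylline control pinned in; 10 min room temperature; NADPH regeneration solution added, 1 h; reaction stopped with luciferin detection reagent; luminescence read after 20 min.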

[16] = Caspase-3/7 induction in CHO-K1 cells by small molecules, qHTS cell viability counter screen (AID 1346979); also: % is scaled to controls: 0 for no effect and ±100 for the full control effect; nearly all actives have a fitted effect of over 35% in size
How it was run: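 Multiplexed with Caspase-Glo 3/7 in CHO-K1 cells, this counter screen added CellTiter-Fluor after 16hr of compound exposure and recorded fluorescence 1hr later.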

[17] = target: Nuclear receptor subfamily 1 group I member 2 (Rattus norvegicus) (UniProt Q9R1A7); assay: Rat pregnane X receptor (rPXR) activation by small molecules, qHTS assay (AID 1346983); conditions: rPXR luciferase reporter cells, One-Glo luminescence, 24 h; max activation: active compounds read high; also: % is scaled to controls: 0 for no effect and ±100 for the full control effect; nearly all actives have a fitted effect of over 20% in size
How it was run: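 Cell-based rPXR luciferase reporter assay, 2,000 cells per well, rested 5hr at 37 C before compound addition in DMSO, then 24 hr at 37 C. One-Glo reagent was added and luminescence read after 30 min at room temperature.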

[18] = target: Nuclear receptor subfamily 1 group I member 2 (Homo sapiens) (UniProt O75469); assay: CYP3A4 induction through human pregnane X receptor (PXR) by small molecules, qHTS assay (AID 1346984); also: nearly all actives have a fitted effect of over 40% in size; also: potency is read from the fitted curve at half-maximal effect; as to activation: % is scaled to controls: 0 for no effect and ±100 for the full control effect
How it was run: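 Induction measured in HepG2-based DPX-2 cells co-expressing human PXR and a CYP3A4 promoter-driven luciferase. After a 24-hour compound exposure, cells received CYP3A4 luciferin substrate at 3uM final for 3 hours, and light output was then recorded.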

[19] = target: Nuclear receptor subfamily 1 group I member 2 (Homo sapiens) (UniProt O75469); assay: Human pregnane X receptor (PXR) activation by small molecules, qHTS assay (AID 1346985); also: potency is read from the fitted curve at half-maximal effect; nearly all actives have a fitted effect of over 40% in size
How it was run: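 DPX-2 cells (HepG2 co-transfected with a PXR response element and a CYP3A4-promoter luciferase construct) were seeded at 2,000 per well, rested 5 hr at 37C, then exposed to DMSO-dissolved compounds for 24 hr. Activation was read as luciferase luminescence.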

Voltage-gated inwardly rectifying potassium channel KCNH2 (Homo sapiens), sequence (Q12809 whole entry, looked up): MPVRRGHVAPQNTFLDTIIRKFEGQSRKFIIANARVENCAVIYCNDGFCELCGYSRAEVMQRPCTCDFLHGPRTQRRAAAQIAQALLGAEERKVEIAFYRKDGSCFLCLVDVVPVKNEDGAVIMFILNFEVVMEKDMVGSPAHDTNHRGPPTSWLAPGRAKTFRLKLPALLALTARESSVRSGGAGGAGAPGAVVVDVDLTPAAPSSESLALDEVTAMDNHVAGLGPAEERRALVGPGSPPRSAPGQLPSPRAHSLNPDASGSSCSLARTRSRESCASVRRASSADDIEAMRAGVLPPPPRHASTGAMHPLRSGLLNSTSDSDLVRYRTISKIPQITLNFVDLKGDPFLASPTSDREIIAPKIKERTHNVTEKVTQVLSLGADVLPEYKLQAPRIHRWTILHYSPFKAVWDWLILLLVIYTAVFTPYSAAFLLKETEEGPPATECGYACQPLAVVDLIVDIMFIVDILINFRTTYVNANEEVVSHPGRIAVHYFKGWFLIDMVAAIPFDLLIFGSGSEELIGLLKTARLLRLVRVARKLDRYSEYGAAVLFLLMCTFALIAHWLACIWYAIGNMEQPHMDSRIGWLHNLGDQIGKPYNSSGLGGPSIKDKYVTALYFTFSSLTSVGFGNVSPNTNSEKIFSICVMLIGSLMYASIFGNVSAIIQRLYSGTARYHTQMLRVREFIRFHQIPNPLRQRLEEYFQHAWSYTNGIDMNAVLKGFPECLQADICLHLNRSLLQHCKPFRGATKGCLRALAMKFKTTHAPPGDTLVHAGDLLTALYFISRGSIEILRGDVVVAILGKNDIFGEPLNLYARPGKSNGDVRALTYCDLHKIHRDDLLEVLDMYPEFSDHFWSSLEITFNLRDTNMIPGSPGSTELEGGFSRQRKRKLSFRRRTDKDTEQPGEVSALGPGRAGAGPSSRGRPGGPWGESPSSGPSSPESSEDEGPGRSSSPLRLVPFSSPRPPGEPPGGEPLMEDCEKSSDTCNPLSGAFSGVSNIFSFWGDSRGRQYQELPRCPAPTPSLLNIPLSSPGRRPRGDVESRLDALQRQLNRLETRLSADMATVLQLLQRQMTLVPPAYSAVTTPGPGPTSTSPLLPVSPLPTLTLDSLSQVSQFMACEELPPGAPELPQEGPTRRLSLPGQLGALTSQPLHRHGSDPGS
Cytochrome P450 2C9 (Homo sapiens), sequence (P11712 whole entry, looked up): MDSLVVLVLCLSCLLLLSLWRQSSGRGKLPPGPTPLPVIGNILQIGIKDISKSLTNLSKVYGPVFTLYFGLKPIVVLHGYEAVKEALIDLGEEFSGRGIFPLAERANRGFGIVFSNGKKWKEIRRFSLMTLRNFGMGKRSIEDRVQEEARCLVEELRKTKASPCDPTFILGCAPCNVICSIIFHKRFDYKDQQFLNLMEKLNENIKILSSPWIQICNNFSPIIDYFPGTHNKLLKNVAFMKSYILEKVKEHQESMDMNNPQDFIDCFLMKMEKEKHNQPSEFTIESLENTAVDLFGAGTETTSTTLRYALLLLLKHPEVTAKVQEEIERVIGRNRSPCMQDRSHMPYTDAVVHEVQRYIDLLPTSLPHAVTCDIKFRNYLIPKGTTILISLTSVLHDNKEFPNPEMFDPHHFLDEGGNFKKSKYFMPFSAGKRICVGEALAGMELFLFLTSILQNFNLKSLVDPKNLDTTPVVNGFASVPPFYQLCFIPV
Acetylcholinesterase (Homo sapiens), sequence (P22303 whole entry, looked up): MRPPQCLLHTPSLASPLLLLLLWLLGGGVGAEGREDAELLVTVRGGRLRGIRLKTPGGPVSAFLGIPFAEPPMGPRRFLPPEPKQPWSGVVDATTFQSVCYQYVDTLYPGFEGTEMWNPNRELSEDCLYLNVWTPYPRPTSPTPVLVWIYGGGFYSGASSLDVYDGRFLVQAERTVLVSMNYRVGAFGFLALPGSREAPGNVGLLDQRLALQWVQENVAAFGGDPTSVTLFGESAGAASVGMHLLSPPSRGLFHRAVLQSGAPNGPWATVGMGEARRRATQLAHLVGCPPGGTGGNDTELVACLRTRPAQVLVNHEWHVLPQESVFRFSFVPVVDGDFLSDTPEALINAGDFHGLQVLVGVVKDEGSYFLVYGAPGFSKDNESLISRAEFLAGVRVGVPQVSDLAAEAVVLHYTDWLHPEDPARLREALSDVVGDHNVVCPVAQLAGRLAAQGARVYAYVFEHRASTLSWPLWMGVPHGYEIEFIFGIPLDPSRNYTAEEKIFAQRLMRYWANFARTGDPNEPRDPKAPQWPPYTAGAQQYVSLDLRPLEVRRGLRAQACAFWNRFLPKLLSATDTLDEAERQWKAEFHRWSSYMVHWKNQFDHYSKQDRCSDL
Cytochrome P450 1A2 (Homo sapiens), sequence (P05177 whole entry, looked up): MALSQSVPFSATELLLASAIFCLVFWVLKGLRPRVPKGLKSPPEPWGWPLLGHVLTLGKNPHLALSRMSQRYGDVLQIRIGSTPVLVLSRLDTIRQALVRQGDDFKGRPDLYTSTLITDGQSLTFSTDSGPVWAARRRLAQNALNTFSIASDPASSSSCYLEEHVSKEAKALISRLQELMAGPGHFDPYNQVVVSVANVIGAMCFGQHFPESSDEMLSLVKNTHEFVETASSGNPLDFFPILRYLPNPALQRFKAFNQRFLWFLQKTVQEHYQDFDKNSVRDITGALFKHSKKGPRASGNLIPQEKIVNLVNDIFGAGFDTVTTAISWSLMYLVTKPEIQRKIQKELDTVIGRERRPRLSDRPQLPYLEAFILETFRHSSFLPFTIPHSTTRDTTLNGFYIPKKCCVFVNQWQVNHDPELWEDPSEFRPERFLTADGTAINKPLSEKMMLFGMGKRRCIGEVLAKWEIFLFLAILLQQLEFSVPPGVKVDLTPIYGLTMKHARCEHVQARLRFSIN
Nuclear receptor subfamily 1 group I member 2 (Homo sapiens), sequence (O75469 whole entry, looked up): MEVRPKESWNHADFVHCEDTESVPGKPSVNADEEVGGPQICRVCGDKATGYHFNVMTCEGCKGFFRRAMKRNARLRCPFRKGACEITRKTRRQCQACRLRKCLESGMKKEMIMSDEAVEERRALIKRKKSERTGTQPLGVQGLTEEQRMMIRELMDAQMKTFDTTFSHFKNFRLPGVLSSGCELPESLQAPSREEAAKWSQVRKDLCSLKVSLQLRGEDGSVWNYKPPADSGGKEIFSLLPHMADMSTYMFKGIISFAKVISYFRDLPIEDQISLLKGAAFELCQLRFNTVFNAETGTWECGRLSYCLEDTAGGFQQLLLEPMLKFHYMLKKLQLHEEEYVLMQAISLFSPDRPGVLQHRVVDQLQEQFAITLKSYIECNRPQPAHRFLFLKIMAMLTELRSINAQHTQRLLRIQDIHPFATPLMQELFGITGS
Cytochrome P450 2D6 (Homo sapiens), sequence (P10635 whole entry, looked up): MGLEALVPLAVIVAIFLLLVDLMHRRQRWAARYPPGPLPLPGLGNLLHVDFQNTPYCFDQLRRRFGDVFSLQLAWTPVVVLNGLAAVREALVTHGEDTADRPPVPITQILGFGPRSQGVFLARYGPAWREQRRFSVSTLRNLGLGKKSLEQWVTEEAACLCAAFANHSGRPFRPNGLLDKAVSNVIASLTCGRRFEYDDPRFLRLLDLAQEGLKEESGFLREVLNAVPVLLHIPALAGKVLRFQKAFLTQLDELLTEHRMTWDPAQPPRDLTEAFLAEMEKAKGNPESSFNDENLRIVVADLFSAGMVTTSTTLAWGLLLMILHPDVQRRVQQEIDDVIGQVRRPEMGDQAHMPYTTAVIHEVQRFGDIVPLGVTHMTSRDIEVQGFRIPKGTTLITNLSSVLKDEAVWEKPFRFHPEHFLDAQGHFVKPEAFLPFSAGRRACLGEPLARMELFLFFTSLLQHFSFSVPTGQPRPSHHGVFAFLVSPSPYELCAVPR
Cytochrome P450 2C19 (Homo sapiens), sequence (P33261 whole entry, looked up): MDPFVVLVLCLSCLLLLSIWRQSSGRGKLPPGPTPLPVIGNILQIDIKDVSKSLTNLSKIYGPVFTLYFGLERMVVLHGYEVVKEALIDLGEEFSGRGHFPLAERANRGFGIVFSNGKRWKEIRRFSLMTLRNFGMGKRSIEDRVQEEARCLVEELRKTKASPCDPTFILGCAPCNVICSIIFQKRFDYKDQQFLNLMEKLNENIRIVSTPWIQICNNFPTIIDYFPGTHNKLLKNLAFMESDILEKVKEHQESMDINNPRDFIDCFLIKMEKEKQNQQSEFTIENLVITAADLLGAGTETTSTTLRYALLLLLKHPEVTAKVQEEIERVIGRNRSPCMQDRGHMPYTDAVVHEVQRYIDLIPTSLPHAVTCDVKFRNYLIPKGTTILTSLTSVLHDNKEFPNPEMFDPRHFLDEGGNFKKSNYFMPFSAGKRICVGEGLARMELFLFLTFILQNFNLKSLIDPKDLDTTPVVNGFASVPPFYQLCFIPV
Cytochrome P450 3A4 (Homo sapiens), sequence (P08684 whole entry, looked up): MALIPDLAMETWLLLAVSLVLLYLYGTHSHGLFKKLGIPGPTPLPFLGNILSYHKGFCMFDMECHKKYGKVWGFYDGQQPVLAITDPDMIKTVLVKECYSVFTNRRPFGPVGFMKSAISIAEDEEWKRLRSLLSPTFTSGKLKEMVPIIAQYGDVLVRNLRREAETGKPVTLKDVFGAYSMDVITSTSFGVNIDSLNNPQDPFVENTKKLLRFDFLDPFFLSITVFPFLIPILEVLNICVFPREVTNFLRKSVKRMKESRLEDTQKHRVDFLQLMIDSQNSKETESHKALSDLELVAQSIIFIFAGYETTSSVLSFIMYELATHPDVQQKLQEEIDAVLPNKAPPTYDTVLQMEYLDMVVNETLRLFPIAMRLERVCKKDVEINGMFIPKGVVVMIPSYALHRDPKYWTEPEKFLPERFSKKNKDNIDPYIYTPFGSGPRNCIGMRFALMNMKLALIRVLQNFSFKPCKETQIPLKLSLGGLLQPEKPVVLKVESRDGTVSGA

CCO/N=C(\CC)C1=C(O)CC(c2c(C)cc(C)cc2C)CC1=O (configuration not stated)
active: Potency [5] 30.6 µM | Potency [10] 27.5 µM | Potency [11] 5.03 µM | Potency [12] 7.31 µM
inactive: Potency [1] | Potency [2] | Potency [3] | Potency [4] | Potency [6] | Potency [7] | Potency [8] | Potency [9] | Potency [13] | Potency [14]

Nc1nc(N)c(N)c(N)n1
active: Potency [15] 35.7 µM
inactive: Potency [1] | Potency [2] | Potency [3] | Potency [5] | Potency [6] | Potency [8] | Potency [9] | Potency [10] | Potency [12] | Potency [13]

CNC(=O)CSP(=O)(OC)OC
inactive: Potency [1] | Potency [2] | Potency [3] | Potency [4] | Potency [5] | Potency [7] | Potency [8] | Potency [9] | Potency [11] | Potency [12] | Potency [13] | Potency [14]

CC(=O)[O-].CC(=O)[O-].O.O.[Zn+2]
inactive: Potency [1] | Potency [2] | Potency [3] | Potency [4] | Potency [13]

Nc1ccc(Cl)cc1C(=O)c1ccccc1F
active: Potency [5] 29.8 µM | Potency [11] 11 µM | Potency [12] 17.4 µM | Potency [15] 15.5 µM
inactive: Potency [1] | Potency [2] | Potency [3] | Potency [6] | Potency [7] | Potency [8] | Potency [9] | Potency [10] | Potency [13] | Potency [14]

COC(=O)c1cc(Oc2ccc(Cl)cc2Cl)ccc1[N+](=O)[O-]
active: Potency [5] 54.5 µM | Potency [10] 22.4 µM | Potency [11] 2.52 µM | Potency [12] 7.1 µM | Potency [15] 15.9 µM | Potency [13] 17.4 µM
inactive: Potency [1] | Potency [2] | Potency [3] | Potency [4] | Potency [6] | Potency [7] | Potency [8] | Potency [9] | Potency [14]

[C-]1=CC=CC1.[Cl][Zr+2][Cl].c1cc[cH-]c1
inactive: Potency [1] | Potency [16] | Potency [3] | Potency [4] | Potency [13]

O=C(N[C@@H]1N=C(c2ccccc2F)c2cccc3c2N(CC3)C1=O)c1cc2ccccc2[nH]1
active: Potency [5] 10.6 µM | Potency [12] 4.9 µM | Potency [13] 12 µM
inactive: Potency [1] | Potency [16] | Potency [3] | Potency [4] | Potency [6] | Potency [7] | Potency [9] | Potency [10] | Potency [15] | Potency [14]

Clc1ccc(C(Cl)(Cl)Cl)cc1Cl
inactive: Potency [1] | Potency [3] | Potency [6] | Potency [7] | Potency [9] | Potency [10] | Potency [12] | Potency [13]
active: Potency [5] 30 µM

C[C@@H]1CC2=CC(=O)CC[C@@H]2[C@H]2CC[C@@]3(C)[C@@H](CC[C@]3(C)O)[C@@H]21
inactive: Potency [1] | Potency [2] | Potency [3] | Potency [4] | Potency [5] | Potency [6] | Potency [7] | Potency [8] | Potency [9] | Potency [10] | Potency [15] | Potency [13]
active: Potency [11] 8.71 µM

CN1CCc2cc(Cl)c(O)cc2[C@H]2c3ccccc3CC[C@@H]21
inactive: max activation [17] 0.833%
active: Potency [18] 2.24 µM | Potency [19] 2.24 µM

Oc1ccc2[nH]cc(CCCCN3CC=C(c4ccccc4)CC3)c2c1
inactive: max activation [17] 4.09%

ClC1=C(Cl)[C@]2(Cl)[C@@H]3[C@H]4C[C@H]([C@@H]5O[C@H]45)[C@@H]3[C@@]1(Cl)C2(Cl)Cl
inactive: Potency [18]
active: Potency [19] 25.1 µM
